Assay results as given in PubChem BioAssay (NCATS).
Results filed as inconclusive are left out. A call without a number means that no potency is given here. Active and inactive are the calls of the source. Calls follow the shape of the dose curve; as a rule, active = well fitted inhibition curve with a large enough effect; inconclusive = small, poorly fitted or top-dose-only effect; inactive = flat fitted curve, though single readings scatter.

Key:
Assay in all cases: qHTS profiling for inhibitors of Plasmodium falciparum proliferation (AID 504749); also: nearly all actives have a fitted effect of over 60% in size
Conditions in all cases: P. falciparum in erythrocytes, SYBR Green DNA, 72 h; series mostly up to 28.7 µM
CP256 = tested on: CP256
Outline: (§1)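 SYBR Green fluorescence (ex 485 nm, em 535 nm) reports parasite DNA after 72 h compound exposure of infected red cells at 0.3% parasitemia, 2.5% hematocrit; signal normalized to 0.29 uM artemisinin and vehicle wells.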

CP260 = tested on: CP260
Outline: as §1

CP262 = tested on: CP262
Outline: as §1

CP265 = tested on: CP265
Outline: as §1

CP266 = tested on: CP266
Outline: as §1

CP268 = tested on: CP268
Outline: as §1

CP269 = tested on: CP269
Outline: as §1

CP286 = tested on: CP286
Outline: as §1

CP291 = tested on: CP291
Outline: as §1

CP297 = tested on: CP297
Outline: as §1

CP305 = tested on: CP305
Outline: as §1

CP315 = tested on: CP315
Outline: as §1

CP325 = tested on: CP325
Outline: as §1

CP329 = tested on: CP329
Outline: as §1

CP335 = tested on: CP335
Outline: as §1

DFO2036 = tested on: DFO2036
Outline: as §1

DIV14 = tested on: DIV14
Outline: as §1

DIV17 = tested on: DIV17
Outline: as §1

DIV30 = tested on: DIV30
Outline: as §1

Dd2 = tested on: Dd2
Outline: as §1
Potency is read from the fitted curve at half-maximal effect.

SMILES | Potency (CP256) | Potency (CP260) | Potency (CP262) | Potency (CP265) | Potency (CP266) | Potency (CP268) | Potency (CP269) | Potency (CP286) | Potency (CP291) | Potency (CP297) | Potency (CP305) | Potency (CP315) | Potency (CP325) | Potency (CP329) | Potency (CP335) | Potency (DFO2036) | Potency (DIV14) | Potency (DIV17) | Potency (DIV30) | Potency (Dd2)
CCC(=O)c1c(O)cc(O)cc1O | inactive | inactive | inactive | inactive | inactive | inactive | inactive | inactive | inactive | inactive | inactive | inactive | inactive | inactive | inactive | inactive | inactive | inactive | inactive | inactive
Cc1cc(O)c(C(C)C)cc1Cl | inactive | inactive | inactive | inactive | inactive | inactive | inactive | inactive | inactive | inactive | inactive | inactive | inactive | inactive | inactive | inactive | inactive |  | inactive | inactive
Nc1ccc(C(=O)O)cc1 | inactive | inactive | inactive | inactive | inactive | inactive | inactive | inactive | inactive | inactive | inactive | inactive | inactive | inactive | inactive | inactive | inactive | inactive | inactive | inactive
Nc1ccc(C(=O)Nc2ccccc2N)cc1 | inactive | inactive | inactive | inactive | inactive | inactive | inactive | inactive | inactive | inactive | inactive | inactive | inactive | inactive | inactive | inactive | inactive | inactive |  | inactive
COC1=CC(=O)C[C@@H](C)[C@]12Oc1c(Cl)c(OC)cc(OC)c1C2=O | inactive | inactive | inactive | inactive | inactive | inactive | inactive | inactive | inactive | inactive | inactive | inactive | inactive | inactive | inactive | inactive |  | inactive | inactive | inactive
C[C@H]1[C@H](NC(=O)/C(=N/OC(C)(C)C(=O)O)c2csc(N)n2)C(=O)N1S(=O)(=O)O (stereo in doubt) | inactive | inactive | inactive | inactive | inactive | inactive | inactive | inactive | inactive | inactive | inactive | inactive | inactive | inactive | inactive | inactive | inactive | inactive | inactive | inactive
OCc1ccccc1O | inactive | inactive | inactive | inactive | inactive | inactive | inactive | inactive | inactive | inactive | inactive | inactive | inactive | inactive | inactive | inactive | inactive | inactive | inactive | inactive
C[C@@H]1C(=O)NC2=Nc3cccc(Cl)c3CN21 | inactive | inactive | inactive | inactive | inactive | inactive | inactive | inactive | inactive | inactive | inactive | inactive | inactive | inactive | inactive | inactive |  | inactive | inactive | inactive
COc1c2occc2c(OC)c2c(=O)cc(C)oc12 | inactive | inactive | inactive | inactive | inactive | inactive | inactive | inactive | inactive | inactive | inactive | inactive | inactive | inactive | inactive | inactive | inactive | inactive | inactive | inactive
CCCCCC=CCC=CCCCCCCCC(=O)OCC | inactive | inactive | inactive | inactive | inactive | inactive | inactive | inactive | inactive | inactive | inactive | inactive | inactive | inactive | inactive | inactive | inactive | inactive | inactive | inactive
Cc1ncc(CSSCc2cnc(C)c(O)c2CO)c(CO)c1O | inactive | inactive | inactive | inactive | inactive | inactive | inactive | inactive | inactive | inactive | inactive | inactive | inactive | inactive | inactive | inactive | inactive | inactive | inactive | inactive
O=C(CCN1CCC(c2ccccc2)C1)c1ccc2c(c1)OCCO2 (stereo not drawn) | inactive | inactive | inactive | inactive | inactive | inactive | inactive | inactive | inactive | inactive | inactive | inactive | inactive | inactive | inactive | inactive |  |  | inactive | inactive
Cc1cc(=O)n(-c2ccccc2)n1C | inactive | inactive | inactive | inactive | inactive | inactive | inactive | inactive | inactive | inactive | inactive | inactive | inactive | inactive | inactive | inactive | inactive | inactive | inactive | inactive
Nc1cc(Cl)c(NC2=NCCN2)c(Cl)c1 | inactive | inactive | inactive | inactive | inactive | inactive | inactive | inactive | inactive | inactive | inactive | inactive | inactive | inactive | inactive | inactive |  | inactive | inactive | inactive
Nc1ccc(/C=C/c2ccc(N)cc2S(=O)(=O)O)c(S(=O)(=O)O)c1 | inactive | inactive | inactive | inactive | inactive | inactive | inactive | inactive | inactive | inactive | inactive | inactive | inactive | inactive | inactive | inactive | inactive | inactive | inactive | inactive
CN(C(=O)CN(CCO)CC(=O)N(C)C(C)(C)Cc1ccccc1)C(C)(C)Cc1ccccc1 | inactive | inactive | inactive | inactive | inactive |  | inactive |  | inactive | inactive | inactive | inactive | inactive | inactive |  | inactive |  |  | inactive | inactive
O=S1(=O)c2cccc3cccc(c23)N1CCCN1CCN(c2ccc(F)cc2)CC1 | inactive | inactive | inactive | inactive | inactive | inactive | inactive | inactive |  | inactive | inactive | inactive | inactive | inactive | inactive | inactive |  |  | inactive | inactive
CCN1CCC[C@H]1CNC(=O)c1c(OC)ccc(Br)c1OC | inactive | inactive | inactive | inactive | inactive | inactive | inactive | inactive | inactive |  | inactive | inactive | inactive | inactive | inactive | inactive |  |  | inactive | 12.6 µM (active)
O=C1[C@H]2CCCC[C@H]2C(=O)N1CCCCN1CCN(c2nsc3ccccc23)CC1 | inactive | inactive | inactive | inactive | inactive | inactive | inactive | inactive | inactive |  | inactive | inactive | inactive | inactive | inactive | inactive |  |  | inactive | inactive
Cc1c(C)n(Cc2ccccc2)c2ccc(C(=O)OCCN(C)C)cc12 | inactive | inactive | inactive | inactive |  | inactive | inactive | inactive | inactive | inactive | inactive | inactive | inactive | inactive | inactive | inactive | inactive | inactive | inactive | inactive
CCCCN1CCCC1C(=O)Nc1c(C)cc(C)cc1C (stereo not drawn) | inactive | inactive | inactive | inactive |  | inactive | inactive | inactive | inactive |  | inactive | inactive | inactive | inactive |  | inactive | inactive | inactive | inactive | 
CCCCCCCCCCCCCCCCOP(=O)([O-])OCC[N+](C)(C)C | inactive | inactive | inactive | inactive | inactive | inactive | inactive | inactive | inactive |  | inactive | inactive | inactive | inactive | inactive | inactive | inactive | inactive | inactive | inactive
CCOC(=O)c1cccc(N)c1 | inactive | inactive | inactive | inactive |  |  |  | inactive |  | 15.1 µM (active) |  |  |  |  | inactive | inactive |  |  | 12 µM (active) | inactive
CCCCC(CC)CN=C(N)NC(N)=NCCCCCCN=C(N)NC(N)=NCC(CC)CCCC (stereo not drawn) | 3.55 µM (active) | 1.12 µM (active) | 1.07 µM (active) | 3.55 µM (active) |  | 1.69 µM (active) | 1.51 µM (active) | 0.631 µM (active) | 1.69 µM (active) | 3.38 µM (active) | 1.69 µM (active) | 1.35 µM (active) | 1.2 µM (active) | 1.51 µM (active) | 1.51 µM (active) | 3.16 µM (active) | 1.35 µM (active) | 1.2 µM (active) | 1.2 µM (active) | 2 µM (active)
COc1cccc(CCc2ccccc2OCC(CN(C)C)OC(=O)CCC(=O)O)c1 (stereo not drawn) | 11.2 µM (active) | 3.55 µM (active) | 12 µM (active) | 7.08 µM (active) |  | 7.57 µM (active) | 6.75 µM (active) | 5.62 µM (active) | 12 µM (active) | 3.38 µM (active) | 7.57 µM (active) | 15.1 µM (active) |  | 12 µM (active) | 3.79 µM (active) | 11.2 µM (active) | 2.13 µM (active) | 2.39 µM (active) | 6.75 µM (active) | 1.41 µM (active)
CC(C)COC(=O)c1ccc(N)cc1 | inactive | inactive | inactive | inactive | inactive | inactive |  | inactive |  | inactive | inactive | inactive |  |  | inactive | inactive |  | inactive | inactive | inactive
CC(O)(P(=O)(O)O)P(=O)(O)O | inactive | inactive | inactive | inactive | inactive |  | inactive | inactive |  |  |  | inactive |  | inactive | inactive | inactive |  |  | inactive | inactive
